Experimental data as given in paper PMC7862700, “An all-to-all approach to the identification of sequence-specific readers for epigenetic DNA modifications on cytosine”.

Columns and labels:
Assay in all cases: DAPPL (digital affinity profiling via proximity ligation, sequencing); 10 mM Tris-HCl pH 7.5, 50 mM NaCl, 1 mM DTT, 4% glycerol, room temperature, 30 min; GST-TFs on glutathione beads, 16-mer random dsDNA library, 0.1% formaldehyde crosslink after washing; high values mean tight binding
Conditions in all cases: protein: recombinant; tags: N-terminal GST; dsDNA, one strand shown
[1] = target: T1, ETV2 (Homo sapiens, UniProt O00321 1-342)
T1 sequence: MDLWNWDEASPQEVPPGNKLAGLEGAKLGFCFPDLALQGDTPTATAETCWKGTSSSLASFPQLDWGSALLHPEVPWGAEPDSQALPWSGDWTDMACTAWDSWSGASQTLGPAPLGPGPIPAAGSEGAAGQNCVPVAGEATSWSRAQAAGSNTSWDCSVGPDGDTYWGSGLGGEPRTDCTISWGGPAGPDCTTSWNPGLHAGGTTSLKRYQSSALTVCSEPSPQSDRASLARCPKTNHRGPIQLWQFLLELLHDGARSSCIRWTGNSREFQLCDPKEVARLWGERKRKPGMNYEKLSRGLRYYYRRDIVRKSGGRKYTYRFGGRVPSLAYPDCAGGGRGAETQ
Procedure, shortened: (§1)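 Binding signal is each hexamer's read frequency for a factor divided by its frequency in the tag-only sample. The factors were GST-fused human transcription factors from yeast, captured on glutathione beads, DNA-barcoded and pooled with that sample. Pools were incubated with 200 nmole of a random double-stranded 16-mer DNA library in Tris/NaCl/DTT/glycerol buffer at room temperature for 30 min, then washed, crosslinked with 0.1% formaldehyde, proximity-ligated with BsaI/T4 ligase (1 h, 37 °C), PCR-amplified and sequenced on an Illumina NextSeq500.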

[2] = target: T2, ELF3 (Homo sapiens, UniProt P78545 1-371)
T2 sequence: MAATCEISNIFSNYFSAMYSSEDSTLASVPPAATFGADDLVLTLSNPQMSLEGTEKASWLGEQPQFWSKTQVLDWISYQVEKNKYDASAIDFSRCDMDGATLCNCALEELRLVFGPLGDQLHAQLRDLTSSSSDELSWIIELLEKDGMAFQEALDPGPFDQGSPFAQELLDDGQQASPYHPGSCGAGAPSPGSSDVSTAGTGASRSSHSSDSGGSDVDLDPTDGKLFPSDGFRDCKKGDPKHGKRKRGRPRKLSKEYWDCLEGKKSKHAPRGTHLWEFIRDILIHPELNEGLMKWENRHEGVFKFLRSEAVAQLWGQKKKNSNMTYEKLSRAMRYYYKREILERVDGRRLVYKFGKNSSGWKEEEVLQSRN
Procedure, shortened: as §1

[3] = target: ETV1 (Homo sapiens, UniProt P50549 1-477)
Procedure, shortened: as §1

[4] = target: T3, ERF (Homo sapiens, UniProt P50548 1-548)
T3 sequence: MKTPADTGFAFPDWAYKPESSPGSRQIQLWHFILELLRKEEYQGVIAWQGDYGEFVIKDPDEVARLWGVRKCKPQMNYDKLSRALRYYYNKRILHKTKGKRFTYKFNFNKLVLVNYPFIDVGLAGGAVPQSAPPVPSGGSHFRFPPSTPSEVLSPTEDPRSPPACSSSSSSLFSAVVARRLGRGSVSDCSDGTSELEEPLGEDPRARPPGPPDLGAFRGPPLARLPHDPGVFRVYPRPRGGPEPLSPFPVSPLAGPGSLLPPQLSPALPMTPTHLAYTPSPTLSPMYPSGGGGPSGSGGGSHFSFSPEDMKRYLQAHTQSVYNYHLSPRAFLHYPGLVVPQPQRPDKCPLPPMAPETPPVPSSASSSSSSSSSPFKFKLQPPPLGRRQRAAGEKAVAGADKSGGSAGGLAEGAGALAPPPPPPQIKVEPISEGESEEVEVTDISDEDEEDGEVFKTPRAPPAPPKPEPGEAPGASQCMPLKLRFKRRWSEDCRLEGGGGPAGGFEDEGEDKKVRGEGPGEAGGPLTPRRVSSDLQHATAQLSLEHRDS
Procedure, shortened: as §1

[5] = target: T4, ETV3L (Homo sapiens, UniProt Q6ZN32 1-361)
T4 sequence: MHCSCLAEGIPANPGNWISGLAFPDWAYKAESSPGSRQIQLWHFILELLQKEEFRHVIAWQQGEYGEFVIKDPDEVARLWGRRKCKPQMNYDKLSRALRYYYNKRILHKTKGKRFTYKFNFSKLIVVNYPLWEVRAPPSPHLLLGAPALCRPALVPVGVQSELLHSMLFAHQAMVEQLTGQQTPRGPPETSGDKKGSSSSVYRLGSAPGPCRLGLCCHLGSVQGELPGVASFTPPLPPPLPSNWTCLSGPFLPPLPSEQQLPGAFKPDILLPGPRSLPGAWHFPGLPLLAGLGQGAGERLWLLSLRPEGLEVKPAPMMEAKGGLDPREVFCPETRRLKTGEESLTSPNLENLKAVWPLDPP
Procedure, shortened: as §1

[6] = target: T5, ETS2 (Homo sapiens, UniProt P15036 1-469)
T5 sequence: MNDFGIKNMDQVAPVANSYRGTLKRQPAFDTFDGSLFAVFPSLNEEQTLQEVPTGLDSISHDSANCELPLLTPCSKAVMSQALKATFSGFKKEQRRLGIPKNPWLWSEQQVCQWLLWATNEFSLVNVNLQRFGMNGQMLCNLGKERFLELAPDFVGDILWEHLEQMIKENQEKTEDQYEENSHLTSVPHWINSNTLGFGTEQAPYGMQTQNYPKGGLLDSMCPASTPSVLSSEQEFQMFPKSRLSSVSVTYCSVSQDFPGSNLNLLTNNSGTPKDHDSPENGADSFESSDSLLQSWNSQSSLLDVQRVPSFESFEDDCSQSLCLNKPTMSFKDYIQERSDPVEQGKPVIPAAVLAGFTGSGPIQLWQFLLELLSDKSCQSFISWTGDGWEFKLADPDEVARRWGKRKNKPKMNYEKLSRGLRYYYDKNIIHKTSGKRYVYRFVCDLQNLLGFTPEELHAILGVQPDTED
Procedure, shortened: as §1

[7] = target: T6, SPDEF (Homo sapiens, UniProt O95238 1-335)
T6 sequence: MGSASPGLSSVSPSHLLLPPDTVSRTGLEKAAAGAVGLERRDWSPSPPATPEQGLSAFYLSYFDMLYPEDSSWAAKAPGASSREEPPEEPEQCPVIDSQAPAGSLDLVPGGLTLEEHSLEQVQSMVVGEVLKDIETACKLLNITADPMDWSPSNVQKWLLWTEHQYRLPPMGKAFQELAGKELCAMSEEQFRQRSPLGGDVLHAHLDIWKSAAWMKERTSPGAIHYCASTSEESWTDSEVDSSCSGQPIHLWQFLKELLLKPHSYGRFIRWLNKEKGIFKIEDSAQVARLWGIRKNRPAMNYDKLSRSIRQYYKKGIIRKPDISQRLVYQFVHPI
Procedure, shortened: as §1

[8] = target: T7, ETV7 (Homo sapiens, UniProt Q9Y603 1-341)
T7 sequence: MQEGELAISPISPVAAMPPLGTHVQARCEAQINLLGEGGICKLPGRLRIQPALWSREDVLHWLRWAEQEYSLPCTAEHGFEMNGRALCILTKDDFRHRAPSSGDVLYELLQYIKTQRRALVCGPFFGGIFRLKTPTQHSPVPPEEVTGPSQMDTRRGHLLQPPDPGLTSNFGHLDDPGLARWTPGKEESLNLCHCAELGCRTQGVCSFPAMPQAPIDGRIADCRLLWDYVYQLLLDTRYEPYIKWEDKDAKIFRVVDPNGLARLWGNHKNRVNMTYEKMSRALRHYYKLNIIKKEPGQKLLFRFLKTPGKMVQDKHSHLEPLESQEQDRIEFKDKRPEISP
Procedure, shortened: as §1

[9] = target: T8, ETV3 (Homo sapiens, UniProt P41162-2 1-143)
T8 sequence: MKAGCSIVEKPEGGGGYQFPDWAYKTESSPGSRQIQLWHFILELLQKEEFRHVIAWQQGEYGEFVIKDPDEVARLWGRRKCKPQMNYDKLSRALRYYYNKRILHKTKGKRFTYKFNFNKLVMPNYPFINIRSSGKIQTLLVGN
Procedure, shortened: as §1

[10] = target: ETV6 (Homo sapiens, UniProt P41212 1-452)
Procedure, shortened: as §1

Chain of ETV1 (P50549 whole entry): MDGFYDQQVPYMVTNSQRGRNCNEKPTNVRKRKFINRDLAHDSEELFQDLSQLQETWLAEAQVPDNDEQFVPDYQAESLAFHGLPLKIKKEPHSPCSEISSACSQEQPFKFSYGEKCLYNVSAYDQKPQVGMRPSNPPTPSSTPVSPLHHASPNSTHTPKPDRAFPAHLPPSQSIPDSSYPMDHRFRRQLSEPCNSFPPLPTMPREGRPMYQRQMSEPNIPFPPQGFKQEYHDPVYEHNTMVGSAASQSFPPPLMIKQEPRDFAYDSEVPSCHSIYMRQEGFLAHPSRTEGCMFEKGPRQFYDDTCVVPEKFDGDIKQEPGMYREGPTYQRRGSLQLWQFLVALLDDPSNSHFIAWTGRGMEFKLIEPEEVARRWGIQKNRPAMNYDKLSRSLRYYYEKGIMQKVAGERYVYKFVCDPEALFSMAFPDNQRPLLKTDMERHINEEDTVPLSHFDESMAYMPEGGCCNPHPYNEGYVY
Chain of ETV6 (P41212 whole entry): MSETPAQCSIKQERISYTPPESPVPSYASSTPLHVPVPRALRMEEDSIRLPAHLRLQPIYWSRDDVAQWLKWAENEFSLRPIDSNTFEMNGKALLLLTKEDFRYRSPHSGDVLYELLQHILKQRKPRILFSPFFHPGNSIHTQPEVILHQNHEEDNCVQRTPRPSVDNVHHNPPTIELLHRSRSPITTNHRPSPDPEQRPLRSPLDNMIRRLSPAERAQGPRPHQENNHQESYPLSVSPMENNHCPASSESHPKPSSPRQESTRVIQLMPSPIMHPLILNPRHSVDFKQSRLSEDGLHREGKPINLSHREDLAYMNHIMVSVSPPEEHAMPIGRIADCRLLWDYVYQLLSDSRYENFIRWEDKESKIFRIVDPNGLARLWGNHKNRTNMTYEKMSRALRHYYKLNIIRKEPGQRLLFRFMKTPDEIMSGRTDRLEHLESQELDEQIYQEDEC

How did the binding signal [1] turn out when CCCAAA was run?
Its binding signal is 1.3 fold enrichment (6-mer frequency, TF over GST control).

What about the binding signal [2] of the same sequence?
The binding signal was 1.2 fold enrichment (6-mer frequency, TF over GST control).

What about the binding signal [3] of the same sequence?
The binding signal was 1.08 fold enrichment (6-mer frequency, TF over GST control).

And the binding signal [4]?
Its binding signal is 1.11 fold enrichment (6-mer frequency, TF over GST control).

What about the binding signal [5] of the same sequence?
Its binding signal is 1.12 fold enrichment (6-mer frequency, TF over GST control).

What about the binding signal [6] of the same sequence?
The binding signal was 1.02 fold enrichment (6-mer frequency, TF over GST control).

And the binding signal [7]?
Its binding signal is 1.06 fold enrichment (6-mer frequency, TF over GST control).

What about the binding signal [8] of the same sequence?
The binding signal was 1.09 fold enrichment (6-mer frequency, TF over GST control).

And the binding signal [9]?
Its binding signal is 1.02 fold enrichment (6-mer frequency, TF over GST control).

And the binding signal [10]?
The binding signal was 1.1 fold enrichment (6-mer frequency, TF over GST control).
